# Reference: PubChem BioAssay (NCI)
# The panel holds about 83,000 compounds, 20% with a hit somewhere; the sample as a whole holds those more often.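 Assay: single dose, 48 h. Readout: percent growth (0 = no net growth; negative = cell death). Active: <10.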 Unmarked numbers belong to inactive results. Calls of active or inactive are those of the source.
# Tests used:
# Assay in all cases: NCI-60 one-dose screen, 48 h (100 = growth as untreated, 0 = no growth, -100 = all killed)
# Conditions in all cases: 10 µM
# K-562 leukemia = tested on: K-562 leukemia
# MDA-MB-231 breast = tested on: MDA-MB-231 breast
# RXF 393 renal = tested on: RXF 393 renal
# SF-268 CNS = tested on: SF-268 CNS
# SF-295 CNS = tested on: SF-295 CNS
# SF-539 CNS = tested on: SF-539 CNS
# UACC-257 melanoma = tested on: UACC-257 melanoma
# M14 melanoma = tested on: M14 melanoma
# HCT-15 colon = tested on: HCT-15 colon
# MALME-3M melanoma = tested on: MALME-3M melanoma
SMILES,growth (K-562 leukemia),growth (MDA-MB-231 breast),growth (RXF 393 renal),growth (SF-268 CNS),growth (SF-295 CNS),growth (SF-539 CNS),growth (UACC-257 melanoma),growth (M14 melanoma),growth (HCT-15 colon),growth (MALME-3M melanoma)
CCN(CC)CCOc1nc2cc(OC)c(OC)cc2c2c1-c1ccc(OC)cc1C2=O,69.6%,92.4%,86.2%,44.3%,29.6%,81.9%,101%,85.9%,81.4%,
COc1ccc2c(c1)sc1nc(-c3ccccc3)c(-c3cccnc3)n12,82%,107%,103%,111%,97%,102%,100%,97.7%,84.6%,
CCN(CC)CCN1CC(=O)Nc2cc(Cl)ccc21,120%,116%,122%,108%,103%,105%,102%,93.9%,107%,
CCN(CC)CCCC(C)Nc1ccc2ccc(Cl)cc2n1 (stereo not given),95.6%,90.3%,,96.8%,95.3%,101%,,103%,102%,115%
CSc1cc(SC)ncn1,96.6%,95.7%,124%,112%,102%,98.1%,104%,112%,98.2%,
NC1=NC(=O)C(c2ccccc2)(c2ccccc2)S1,90.8%,104%,109%,113%,112%,111%,110%,107%,101%,
Nc1nccc(Nc2ccccc2)n1,102%,118%,112%,109%,104%,93.5%,95.8%,108%,110%,
Cc1nc2oc3ccccc3c(=O)c2cc1C(=O)NCc1ccccc1,13.1%,87.9%,113%,83%,43.2%,93.4%,68.1%,45.9%,70.2%,
O=c1cc(-c2ccccc2)[nH]n1-c1nc2ccccc2[nH]1,10.1%,73%,52.2%,60.2%,21.6%,47.6%,75.6%,41.8%,,
COc1cc(-c2cc(C(=O)N3CCN(C(=O)c4ccccc4NCc4ccco4)CC3)nc3cc(-c4ccccc4)nn23)cc(OC)c1OC,12.3%,42.9%,6.82% (active),38.6%,49.7%,17.8%,33.6%,23.8%,29.1%,
Cc1cc2ccccc2nc1-c1ccccc1F,110%,112%,99%,101%,107%,107%,89.6%,108%,101%,
O=[N+]([O-])c1ccc(Oc2cccnc2)c([N+](=O)[O-])c1,16.1%,94%,63.9%,97.5%,104%,75.7%,63.6%,84.9%,53.1%,
COc1cc(C)ccc1C(=O)c1ccc(C)cc1OC,10%,41.2%,-10.5% (active),43.5%,-39.1% (active),3.62% (active),60.3%,12.4%,36.3%,
N=c1c2c(-c3ccccc3)c(-c3ccccc3)n(Cc3ccccc3)c2ncn1CCCO,-0.624% (active),39%,12.7%,41.4%,88.3%,54.1%,-24.9% (active),43.4%,,
O=C(Nc1ccncc1)C(=O)c1cn(S(=O)(=O)c2ccc(F)cc2)c2ccccc12,9.29% (active),57.8%,68.1%,47.9%,61.3%,16.2%,49.1%,14%,23.1%,
CCN(CC)CCC(=O)Nc1cccc2c1C(=O)c1c(c(O)c3ccccc3c1O)C2=O,23.3%,,58.4%,56.9%,25.7%,38%,85.6%,70.8%,51.9%,61.6%
N#Cc1cc(-c2cc3ccccc3o2)oc1N,2.52% (active),-27.1% (active),,29%,-28.1% (active),-45% (active),,26.4%,9.98% (active),-5.2% (active)
CCN1CCC(CCOC)(CN2c3ccccc3Sc3ccc(Cl)cc32)C1 (stereo not given),-15.2% (active),35%,37.3%,63.3%,72.4%,78%,24.6%,-65.9% (active),,
COc1ccc2c(c1)C(=O)c1c-2c(OCCN2CCCCC2)nc2ccc(OC)cc12,11.2%,66.5%,47.3%,28.1%,2.81% (active),20.9%,32.3%,22.9%,26.2%,
Clc1cccc(-c2nc(-c3cccs3)no2)c1,102%,81.4%,113%,106%,92.2%,92.6%,110%,105%,47.4%,
O=C(O)c1ccc(Cl)cc1Nc1ccc(F)cc1,75.4%,70.4%,92.7%,62.4%,73%,93.8%,97.6%,77.6%,53.7%,
COc1ccc(/C=C/C(=O)Nc2ccc(-c3nc4ccc(F)cc4s3)cc2)cc1,79.6%,97%,101%,112%,95.5%,111%,94.9%,102%,105%,
CCN(CC)CCOc1nc2ccc(OC)cc2c2c1-c1ccc(OC)cc1C2=O,-43.5% (active),20.5%,4.4% (active),17.3%,-2.73% (active),28.8%,-52.8% (active),-83.3% (active),-59.4% (active),
O=C1OCC2=C1C(c1cccc(Cl)c1)c1cc3c(cc1N2CCO)OCO3 (stereo not given),15.4%,31.7%,6.21% (active),46.5%,-4.59% (active),-9.08% (active),61%,11%,18.5%,
Cc1cc(C)c(CCc2cc(C)c(C)cc2C)cc1C,94.8%,104%,117%,103%,108%,105%,101%,111%,117%,
COc1ccc(-c2nc3sc(-c4ccccc4)c(-c4ccccc4)n3c2/C=C/C(=O)c2ccccn2)cc1,66%,75.9%,84%,88%,99.5%,83.7%,87.2%,89%,60.6%,
CN1c2ccccc2[C@]2(Cc3ccccc3)Cc3ccccc3N[C@H]12,92.1%,97.5%,112%,112%,104%,105%,111%,104%,96.3%,
COc1ccc2c(c1)C(=O)c1c-2c(=O)n(CCCN(C)C)c2cc(OC)c(OC)cc12,64.5%,103%,89.4%,46.9%,20.7%,55%,100%,48.4%,82.2%,
COc1ccc2c(c1)N(CCO)C1=C(C(=O)OC1)C2c1ccc(OC)c(OC)c1 (stereo not given),19.8%,68%,28.2%,54.3%,7.46% (active),13%,53.7%,36.1%,39.6%,
O=C(CC(NC(=O)OCc1ccccc1)C(=O)OCc1ccccc1)OCc1ccccc1 (stereo not given),112%,123%,125%,103%,110%,111%,94.2%,90.5%,106%,
